# Screening results: PubChem BioAssay, National Center for Advancing Translational Sciences (NCATS)
# In the library only some 9.9% were active in any assay of this set; here they are far more common.
# HPGD block – blocks human HPGD enzyme activity | Potency, µM, usual class: inhibitors | 150,000 compounds, 4.3% hits | purified HPGD, NADH fluorescence kinetic, PGE2 substrate | P15428; active means well fitted inhibition curve with a large enough effect, not every such curve was filed as active; inconclusive means small, poorly fitted or top-dose-only effect, or another doubt; inactive means no such curve, though single readings can be large or run the other way
#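 20 nM HPGD preincubated 15 min at room temperature with compound in 50 mM Tris-HCl pH 8, 0.01% Tween 20. Started with 1 mM NAD+ and 30 uM prostaglandin E2; NADH fluorescence (360/450 nm) read 5 times over 30-s intervals, last minus first.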
# ALDH1A1 inh – inhibitors of human aldehyde dehydrogenase 1A1; P00352; Purified ALDH1A1, NADH fluorescence, propionaldehyde substrate; Potency, µM (titrated, usually from 75.3 µM), actives largely listed as inhibitors; 220,000 compounds, 7.3% hits; active means well fitted inhibition curve with a large enough effect, not every such curve was filed as active; inconclusive means small, poorly fitted or top-dose-only effect, or another doubt; inactive means no such curve, though single readings can be large or run the other way
# Target sequence (P00352 whole entry, looked up): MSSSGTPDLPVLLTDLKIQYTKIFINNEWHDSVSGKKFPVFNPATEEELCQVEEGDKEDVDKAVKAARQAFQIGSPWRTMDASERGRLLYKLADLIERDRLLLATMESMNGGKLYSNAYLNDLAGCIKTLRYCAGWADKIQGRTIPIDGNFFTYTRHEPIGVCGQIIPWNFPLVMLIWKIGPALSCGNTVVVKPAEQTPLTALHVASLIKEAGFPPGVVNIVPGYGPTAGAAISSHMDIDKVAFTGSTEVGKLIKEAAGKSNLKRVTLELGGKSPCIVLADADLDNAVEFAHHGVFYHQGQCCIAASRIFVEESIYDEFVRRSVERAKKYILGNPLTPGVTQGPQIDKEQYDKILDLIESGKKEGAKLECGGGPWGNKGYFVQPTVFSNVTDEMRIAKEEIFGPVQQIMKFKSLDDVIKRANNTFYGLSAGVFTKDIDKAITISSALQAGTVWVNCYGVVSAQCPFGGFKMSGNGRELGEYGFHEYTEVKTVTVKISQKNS
# Tau ThT inhib – inhibitors of human tau fibril formation, thioflavin T binding; P10636; recombinant tau K18 P301L, heparin-induced fibrillization, ThT fluorescence; Potency, µM (doses to about 57.4 µM), actives largely listed as inhibitors; 270,000 compounds, 2.1% hits; further: nearly all actives have a fitted effect of over 55% in size
# Target sequence (P10636 561-689 P618L limits assumed): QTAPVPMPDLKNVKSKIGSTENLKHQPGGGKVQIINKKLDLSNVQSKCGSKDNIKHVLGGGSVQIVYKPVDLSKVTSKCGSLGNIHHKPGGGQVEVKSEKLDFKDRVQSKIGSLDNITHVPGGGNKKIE
#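 Aggregation was driven by heparin (20 uM final) acting on recombinant tau […] bearing P301L in 100 mM sodium acetate pH 7; fibrils were detected with Thioflavin T.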
# JMJD2E inh – JMJD2E (human) inhibition. B2RXH2. JMJD2E catalytic domain, FDH-coupled NADH fluorescence (FDH is formaldehyde dehydrogenase). Potency, µM (doses to about 57.1 µM), usual class: inhibitors. 230,000 compounds, 1.6% hits; active means well fitted inhibition curve with a large enough effect, not every such curve was filed as active; inconclusive means small, poorly fitted or top-dose-only effect, or another doubt; inactive means no such curve, though single readings can be large or run the other way; further: nearly all actives have a fitted effect of over 50% in size
# Tau fluor cs – counter-screen for tau fibril formation inhibitors. 280,000 compounds, 0.93% hits. AID 1463. Potency, µM (doses to about 57.7 µM). tau K18 P301L Alexa594 fluorescence, heparin fibrillization; further: nearly all actives have a fitted effect of over 55% in size
#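 Human tau K18 P301L (15 uM unlabeled, 0.24 uM Alexa 594-labeled) in 100 mM sodium acetate pH 7 with 20 uM heparin, 6 hr at 37 C. ThT 30 uM added, 1 hr ambient; Alexa 594 FP and total fluorescence read at 555/632 nm.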
# Tau FP inhib – blocks human tau fibril formation measured by polarization | P10636 | K18 P301L tau heparin fibrillization, Alexa594 FP, 6 h | Potency, µM (highest dose often 57.7 µM), usual class: inhibitors | 280,000 compounds, 0.39% hits; further: nearly all actives have a fitted effect of over 55% in size
#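 Compound effects on tau fibrillization are measured by Alexa 594 fluorescence polarization (ex 555, em 632 nm). K18 P301L tau is used at 15 uM with 0.24 uM labeled tracer, and 20 uM heparin induces aggregation over 6 hr at 37 C.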
# Numbers stand for hits; - = inactive; ? = inconclusive; . = no result given; [ ] = remark or other dose. Unless noted, the call rests on the fitted dose curve; in most records, active means well fitted curve in the direction sought with a large enough effect; inconclusive means small, poorly fitted or top-dose-only effect, or another doubt; inactive means no such curve, though single readings can be large; an effect the other way counts as inactive or inconclusive.
SMILES,HPGD block,ALDH1A1 inh,Tau ThT inhib,JMJD2E inh,Tau fluor cs,Tau FP inhib
CC(C)c1ccc(NC(=S)NNC(=O)c2cccs2)cc1,.,20µM,-,-,-,-
O=C1c2c(O)cc(O)cc2O[C@H](c2ccc(O)c(O)c2)[C@H]1O,.,.,?,20µM,-,-
Cc1cc(N2CCN(C)CC2)nc2ccc(NC(=S)N3CCN(c4ccccn4)CC3)cc12,.,13µM,?,?,-,-
O=C(O)c1cnc(-c2ccccc2)nc1-c1ccccc1,.,-,-,-,-,-
COc1ccc(S(=O)(=O)N2Cc3ccccc3CC2C(=O)Nc2nccs2)cc1 (centres undefined),-,5µM,-,-,-,-
COc1ccc(NC(=O)Nc2cccc(OCc3cc(=O)n4cccc(C)c4n3)c2)c(OC)c1,.,.,?,.,7.1µM[quencher],?
C/C(CC(=O)Nc1cccc(Cl)c1)=N\NC(=O)Cc1ccc(Cl)cc1,-,-,-,-,-,?
S=c1nc(-c2cc(Cl)cc(Cl)c2)[nH][nH]1,.,11.2µM,-,-,-,-
O=C(Nc1nnc(-c2ccccc2F)s1)C1CCCO1 (centres undefined),-,20µM,-,-,-,-
Cc1cc(C)c(NC(=O)Cn2c(=O)n(CCCCC(=O)NCc3ccccc3Cl)c(=O)c3ccccc32)c(C)c1,.,.,-,.,-,-
Cc1ccc(-c2csc3ncnc(SCC(=O)Nc4nnc(C)s4)c23)cc1,-,-,-,-,-,-
O=C(Nc1nccs1)c1sc2ccccc2c1Cl,13µM,-,?,?,-,-
CCOc1ccccc1Nc1nc(-c2sc(C)nc2C)cs1,.,20µM,?,?,?,-
CC(CNC(=O)C1CCN(S(=O)(=O)c2ccc3c(ccn3C)c2)CC1)c1ccccc1 (centres undefined),.,.,-,.,-,-
O=C1CC(SCc2nc3ccccc3[nH]2)C(=O)N1c1ccc(Cl)cc1 (centres undefined),-,25µM,?,-,-,-
Cc1ccc(C)n1-c1cccc(C(=O)O)c1,-,?,?,?,-,?
CC1CCCC2(C1)NC(=S)N(c1ccccc1)N2 (centres undefined),-,?,?,?,-,-
CNC(=O)c1ccsc1NC(=O)c1coc2ccccc2c1=O,.,-,?,-,-,-
CCCC/C=C/C(NC(=O)c1ccco1)c1ccccc1 (centres undefined),-,3.5µM,-,?,-,-
COc1ccc(CSc2nc(C)cc(=O)[nH]2)cc1Br,16µM,-,?,-,-,-
COc1ccc(C2C(C(C)=O)=C(C)N=c3s/c(=C\c4ccco4)c(=O)n32)c(OC)c1 (centres undefined),-,-,12.6µM,-,?,-
O=C(COC(=O)CNC(=O)c1ccc(Br)o1)Nc1ccccc1OC(F)F,.,-,-,-,-,-
O=C(N/N=C/c1cc(Br)ccc1O)c1cccc(N2CCCC2=O)c1,-,-,-,28.2µM,-,-
COc1ccc(/C=C/C(=O)c2ccc(O)cc2)cc1CN1CCOCC1,-,-,?,?,-,-
O=C(O)c1ccc(CSc2nnc(SCc3ccccc3)s2)cc1,20µM,-,-,-,-,-
SMILES,HPGD block,ALDH1A1 inh,Tau ThT inhib,JMJD2E inh,Tau fluor cs,Tau FP inhib
O=C1c2cccc3cc([N+](=O)[O-])cc(c23)C(=O)N1CCN1CCCC1,.,.,.,?,?,-
c1ccc(CC2CCN(C3=Nc4cccc5cccc3c45)CC2)cc1,-,14.1µM,?,-,-,-
COc1ccc(S(=O)(=O)NCCSC(C)(C)C)c(Cl)c1Cl,?,2.4µM,-,-,-,-
CCCCN(C)C(=O)C1CCN(Cc2ccc(OCc3ccccc3)cc2)CC1,-,-,-,?,-,-
O=C(Nc1ccc(Cl)cc1)N1CCC(CO)(Cc2ccccc2)CC1,.,12.6µM,-,-,-,-
CCCc1cc2c(=O)c(-c3cscn3)c(C(=O)OCC)oc2cc1O,.,?,-,-,-,-
COc1cc(OC)c(OC)cc1/C=N/N(C)c1ccccc1,-,-,?,-,16µM[quencher],?
CC(C)(C)c1ccc(-n2nc(C(N)=O)c(O)cc2=O)cc1,.,-,-,-,-,-
COc1cc(/C=C2\C(=O)NN(c3ccccc3)C2=O)ccc1OCC(N)=O,.,?,?,-,-,-
CCCNc1nc(C)nc2c1cnn2CCc1ccccc1,-,18µM,-,-,-,-
CCCCC(=O)Nc1ccc(C(=O)NNC(=S)NC(=O)c2cccs2)cc1,.,25.1µM,?,?,-,-
CC1=NN(c2ccc(C)cc2)C(=O)/C1=C\C=C\c1ccccc1,-,?,7.1µM,-,7.9µM[quencher],?
CC1Cc2c(COc3ccccc3)nc3c(c2CO1)CN(CCOc1ccccc1)CC3 (centres undefined),.,-[13.5 µM],-[11.5 µM],.,-[11.6 µM],-[11.6 µM]
CCc1ccccc1NC(=O)[C@@H](c1ccccc1)N1Cc2ccccc2C1=O,.,.,-,.,-,-
COc1ccccc1CNc1cc(-c2cccc(NS(C)(=O)=O)c2)ncn1,-,-,-,?,-,-
CCC(=O)Nc1ccc(SC#N)cc1C,-,2.51µM,8.91µM,-,-,?
Cc1ccc(C(=O)Nc2onc(C)c2C#N)cc1,-,25µM,-,-,-,-
CC1/C(=N/O)CC(c2ccco2)NC1c1ccco1 (centres undefined),-,-,-,-,-,-
NNC(=O)c1nc[nH]c1C(=O)Nc1ccccn1,.,22.4µM,-,-,-,-
CC(=O)Oc1ccc(N2C(=O)C3C(C2=O)C2C=CC3C23CC3)cc1[N+](=O)[O-] (centres undefined),.,7.9µM,?,-,-,-
COc1cc(CNC(C)(C)CO)cc(Br)c1OCc1ccccc1,.,-,-,-,-,-
OC1CCN(c2c3c(nc4cc(-c5ccc(F)cc5)nn24)CCC3)CC1,-,-,?,?,-,-
Cc1cc2nc(-c3cccc(NC(=O)c4cccc5ccccc45)c3)oc2cc1C,.,.,-,.,-,-
CC(=O)Oc1ccc2c(c1OC(C)=O)OCC1(O)Cc3c(cc(OC(C)=O)c(OC(C)=O)c3OC(C)=O)C21 (centres undefined),-,-,?,-,?,-
C[C@@H]1CC[C@@H]2C(=O)N3[C@@H](CC[C@@H](C)[C@@H]3c3ccc(-c4ccco4)cc3)C(=O)N2[C@H]1c1ccc(-c2ccco2)cc1,.,-[13.5 µM],-[11.5 µM],.,-[11.6 µM],-[11.6 µM]
Cc1noc(C)c1-c1cncnc1NCc1cccnc1,.,25.1µM,.,.,.,.
CN(C)S(=O)(=O)c1ccc2c(c1)N(CC(=O)Nc1ccc(F)cc1)C(=O)CS2,.,.,-,.,-,-
